10 compounds from PubChem BioAssay (NCI) can be followed below.

The panel holds about 79,000 compounds, 15% with a hit somewhere; the sample as a whole holds those more often. Values without a mark were called inactive. Calls of active or inactive are those of the source. No stated cut-off is given here; in the data, active means growth inhibition above about 70%; inactive means the rest.

The nature of assay [1]: NCI Yeast Anticancer Drug Screen. Data for the rad50 strain (AID 155).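 Further: 0% = growth of vehicle-only cultures of the same strain.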 The note with it: S. cerevisiae rad50 strain growth inhibition, active compounds read high. A digest of the protocol:
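Compounds were tested on a yeast strain with an engineered DNA damage repair alteration; the reported value is growth inhibition normalised to vehicle treatment.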

Assay [2] is described as follows: NCI Yeast Anticancer Drug Screen. Data for the mec2-1 strain (AID 157). The note with it: S. cerevisiae mec2-1 strain, active compounds read high. In short, it runs like this:
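Vehicle-treated cultures served as reference for growth inhibition of compound-exposed mec2-1 yeast.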

Assay [3] is described as follows: NCI Yeast Anticancer Drug Screen. Data for the sgs1 mgt1 strain (AID 161).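 Further: 0% = growth of cultures given vehicle only.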 The note with it: S. cerevisiae sgs1 mgt1 strain, active compounds read high. A digest of the protocol:
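Read-out: growth inhibition vs vehicle controls. Cells: mutant yeast strain deficient in DNA damage repair.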

The nature of assay [4]: NCI Yeast Anticancer Drug Screen. Data for the cln2 rad14 strain (AID 165).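 Further: 0% = growth equal to vehicle treated cultures.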 To be noted: S. cerevisiae cln2 rad14 strain, active compounds read high. In short, it runs like this: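 Each compound was tested on cln2 rad14 yeast. Inhibition of growth was calculated against vehicle-exposed controls.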
A short description of assay [5]: NCI Yeast Anticancer Drug Screen. Data for the bub3 strain (AID 167). To be noted: S. cerevisiae bub3 mutant strain, active compounds read high. In short, it runs like this:
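Growth of a checkpoint-deficient yeast mutant is measured after compound exposure. Values represent inhibition relative to vehicle.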

A short description of assay [6]: NCI Yeast Anticancer Drug Screen. Data for the mlh1 rad18 strain (AID 175). The note with it: S. cerevisiae mlh1 rad18 strain growth inhibition, active compounds read high. A digest of the protocol:
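Vehicle-treated cultures served as the reference for growth inhibition in a yeast strain carrying DNA damage repair alterations exposed to each compound.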

The mark [7] stands for this setting: at 5.0 µM (retest, dose inferred, filed as 0.5).
Setting [8] is: at 50.0 µM (retest, dose inferred, filed as 5.0).

For `Cc1cn(C2OC(CO)C(O)C(O)C2N)c(=O)[nH]c1=O` (stereo not given), the growth inhibition in assay [1] (setting [7]) was 0%; in assay [1] (setting [8]) it was -2%; in assay [1] (at 50.0 µM), 86.5% (active); in assay [2] (setting [7]), 3%; in assay [2] (setting [8]), 10%; in assay [2] (at 50.0 µM), 70.3% (active). In addition, the growth inhibition in assay [3] (setting [7]) is 1%; in assay [3] (setting [8]), 8%; in assay [3] (at 50.0 µM), 56.5%; in assay [4] (setting [7]), -4%; in assay [4] (setting [8]), 0%; in assay [4] (at 50.0 µM) it was 61.6%. Also, the figures for the growth inhibition in assay [5] (setting [7]), in assay [5] (setting [8]) and in assay [5] (at 50.0 µM) were -8%, -13% and 93.9% (active), respectively.

For `O=C(O)c1ccccc1/C=C1\Cc2ccc3c(c2C1=O)CCCC3`, the growth inhibition was 18% in assay [1] (setting [7]); 18% in assay [1] (setting [8]); 81.6% (active) in assay [1] (at 50.0 µM); 6% in assay [2] (setting [7]); 6% in assay [2] (setting [8]); 83.1% (active) in assay [2] (at 50.0 µM). Moreover, the growth inhibition in assay [3] (setting [7]) was 6%; in assay [3] (setting [8]), 6%; in assay [3] (at 50.0 µM), 81.3% (active); in assay [4] (setting [7]), -4%; in assay [4] (setting [8]), -4%; in assay [4] (at 50.0 µM) it was 85.5% (active). In addition, the growth inhibition is -5% in assay [5] (setting [7]); -5% in assay [5] (setting [8]); 81.5% (active) in assay [5] (at 50.0 µM); 12% in assay [6] (setting [7]); 12% in assay [6] (setting [8]); 79.9% (active) in assay [6] (at 50.0 µM).

For the compound `COc1cc2c(cc1O)C1C(O)C(O)C=C3CCN(C2)C31` (stereo not given), the growth inhibition in assay [1] (setting [7]) is 4%; in assay [1] (setting [8]), 97% (active); in assay [1] (at 50.0 µM) it was 85.5% (active); in assay [2] (setting [7]) it was 4%; in assay [2] (setting [8]) it was 97% (active); in assay [2] (at 50.0 µM), 84.8% (active). In addition, the growth inhibition in assay [3] (setting [7]) is 5%; in assay [3] (setting [8]) it was 96% (active); in assay [3] (at 50.0 µM), 82.5% (active); in assay [4] (setting [7]), 14%; in assay [4] (setting [8]), 96% (active); in assay [4] (at 50.0 µM), 84% (active). In addition, the growth inhibition was 2% in assay [5] (setting [7]); 95% (active) in assay [5] (setting [8]); 85.5% (active) in assay [5] (at 50.0 µM); 3% in assay [6] (setting [7]); 97% (active) in assay [6] (setting [8]); 86.9% (active) in assay [6] (at 50.0 µM).

Consider `CC(=O)OCC1OC(Sc2ccc3ccccc3c2)C(OC(C)=O)C(OC(C)=O)C1OC(C)=O` (stereo not given), for which the growth inhibition is 2% in assay [1] (setting [7]); -7% in assay [1] (setting [8]); 23.9% in assay [1] (at 50.0 µM); 3% in assay [2] (setting [7]); 2% in assay [2] (setting [8]); 12.8% in assay [2] (at 50.0 µM). Besides, the growth inhibition is 2% in assay [3] (setting [7]); 1% in assay [3] (setting [8]); 2.7% in assay [3] (at 50.0 µM); 1% in assay [4] (setting [7]); -15% in assay [4] (setting [8]); 52.4% in assay [4] (at 50.0 µM). Further, the growth inhibition in assay [5] (setting [7]) was 4%; in assay [5] (setting [8]), 7%; in assay [5] (at 50.0 µM), 70.2% (active); in assay [6] (setting [7]), 0%; in assay [6] (setting [8]), -2%; in assay [6] (at 50.0 µM), 22%.

Take `CCOC(=O)C1SC(=Nc2ccc(Cl)cc2C)N=C1C` (stereo not given): the growth inhibition in assay [1] (setting [7]) is 29%; in assay [1] (setting [8]), 98% (active); in assay [1] (at 50.0 µM), 89% (active); in assay [2] (setting [7]) it was 25%; in assay [2] (setting [8]), 97% (active); in assay [2] (at 50.0 µM) it was 92.2% (active). The growth inhibition in assay [3] (setting [7]) is 32%; in assay [3] (setting [8]), 99% (active); in assay [3] (at 50.0 µM) it was 91.7% (active); in assay [4] (setting [7]), 22%; in assay [4] (setting [8]) it was 97% (active); in assay [4] (at 50.0 µM), 90.2% (active). The growth inhibition in assay [5] (setting [7]) is 24%; in assay [5] (setting [8]), 98% (active); in assay [5] (at 50.0 µM), 91.2% (active); in assay [6] (setting [7]) it was 35%; in assay [6] (setting [8]) it was 98% (active); in assay [6] (at 50.0 µM) it was 90% (active).

For `COc1nc2nc(SC(CC(=O)O)C(=O)c3ccc(Cl)cc3)[nH]c2c2ccccc12` (stereo not given), the growth inhibition in assay [1] (setting [7]) was 1%; in assay [1] (setting [8]), 7%; in assay [1] (at 50.0 µM), 10.1%; in assay [2] (setting [7]) it was 0%; in assay [2] (setting [8]) it was 1%; in assay [2] (at 50.0 µM), 7.45%. Further, the growth inhibition in assay [3] (setting [7]) was 2%; in assay [3] (setting [8]) it was -18%; in assay [3] (at 50.0 µM), -3.85%; in assay [4] (setting [7]) it was 2%; in assay [4] (setting [8]), -15%; in assay [4] (at 50.0 µM), -12.1%. For the same compound, the growth inhibition in assay [5] (setting [7]) was -2%; in assay [5] (setting [8]), -1%; in assay [5] (at 50.0 µM) it was -5.45%; in assay [6] (setting [7]) it was -1%; in assay [6] (at 50.0 µM), 32.9%.

Take `BrCc1ccc2ccc3ccc(CBr)nc3c2n1`: the growth inhibition in assay [1] (setting [7]) was 2%; in assay [1] (setting [8]) it was 83% (active); in assay [1] (at 50.0 µM), 69.7%; in assay [2] (setting [7]) it was 11%; in assay [2] (setting [8]) it was 91% (active); in assay [2] (at 50.0 µM) it was 43.5%. Moreover, the growth inhibition was 11% in assay [3] (setting [7]); 95% (active) in assay [3] (setting [8]); 63.9% in assay [3] (at 50.0 µM); -12% in assay [4] (setting [7]); 89% (active) in assay [4] (setting [8]); 24.8% in assay [4] (at 50.0 µM). In addition, the growth inhibition in assay [5] (setting [7]) was -4%; in assay [5] (setting [8]), 94% (active); in assay [5] (at 50.0 µM), 45%; in assay [6] (setting [7]), 8%; in assay [6] (setting [8]), 95% (active); in assay [6] (at 50.0 µM), 64.8%.

As for `ClCc1nc2ccccc2c2ccccc12`, the growth inhibition in assay [1] (setting [7]) was 15%; in assay [1] (setting [8]) it was 50%; in assay [1] (at 50.0 µM), 73.8% (active); in assay [2] (setting [7]), 22%; in assay [2] (setting [8]), 26%; in assay [2] (at 50.0 µM) it was 20.8%. Moreover, the growth inhibition in assay [3] (setting [7]) is 7%; in assay [3] (setting [8]), 21%; in assay [3] (at 50.0 µM) it was 55.9%; in assay [4] (setting [7]), 10%; in assay [4] (setting [8]), 13%; in assay [4] (at 50.0 µM), -28.2%. Moreover, the figures for the growth inhibition in assay [5] (setting [7]), in assay [5] (setting [8]) and in assay [5] (at 50.0 µM) were 20%, 67% and 61.1%, respectively.

For the compound `COc1ccc(C(=O)Cn2c(C(C)=O)nc3ccccc32)cc1`, the growth inhibition is 26% in assay [1] (setting [7]); 66% in assay [1] (setting [8]); -23.6% in assay [1] (at 50.0 µM); 18% in assay [2] (setting [7]); 36% in assay [2] (setting [8]); -21.1% in assay [2] (at 50.0 µM). Besides, the growth inhibition was 36% in assay [3] (setting [7]); 73% (active) in assay [3] (setting [8]); -14.5% in assay [3] (at 50.0 µM); 6% in assay [4] (setting [7]); 32% in assay [4] (setting [8]); 4% in assay [4] (at 50.0 µM). Besides, the growth inhibition in assay [5] (setting [7]) was 31%; in assay [5] (setting [8]) it was 36%; in assay [5] (at 50.0 µM) it was -32.6%; in assay [6] (setting [7]), 28%; in assay [6] (setting [8]), 52%; in assay [6] (at 50.0 µM), -43.2%.

As to `O=C(CBr)C1(Br)CCN(Cc2ccccc2)CC1`, the growth inhibition is 19% in assay [1] (setting [7]); 99% (active) in assay [1] (setting [8]); 99.3% (active) in assay [1] (at 50.0 µM); 17% in assay [2] (setting [7]); 99% (active) in assay [2] (setting [8]); 99.8% (active) in assay [2] (at 50.0 µM). In addition, the growth inhibition in assay [3] (setting [7]) is 22%; in assay [3] (setting [8]), 99% (active); in assay [3] (at 50.0 µM) it was 99.6% (active); in assay [4] (setting [7]) it was 8%; in assay [4] (setting [8]) it was 99% (active); in assay [4] (at 50.0 µM) it was 97.6% (active). The growth inhibition in assay [5] (setting [7]) was 6%; in assay [5] (setting [8]), 99% (active); in assay [5] (at 50.0 µM), 99.5% (active).
